# Laboratory results from PubChem BioAssay (Tox21).
# Unmarked numbers belong to inactive results. The source made the active and inactive calls. Calls follow the shape of the full dose curve.
# Test: qHTS assay to identify small molecule agonists of the sonic hedgehog signaling (Shh) pathway (AID 1259368);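 also: NIH/3T3-derived 3T3Gli1-Luc cells carrying a stable Gli1-driven firefly luciferase reporter; nearly all actives have a fitted effect of over 15% in size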
# Conditions: NIH/3T3 Gli1-Luc reporter, luciferase, 24 h; series mostly up to 92.4 µM; activity change: at the top concentration
# Text: National Center for Advancing Translational Sciences [NCATS]
# NIH Chemical Genomics Center [NCGC]
# U.S. Environmental Protection Agency [EPA]
# National Institutes of Environmental Health Sciences [NIEHS]
# National Toxicology Program [NTP]
# The sonic hedgehog (Shh) pathway is essential for normal embryonic development. Dysregulation of the Shh pathway can cause severe developmental defects in organs. Therefore chemicals that interfere with the pathway are potential developmental toxicants. A cell line designated 3T3Gli1-Luc (DMB/OARSA/CFSAN/FDA, Laurel, MD), a NIH/3T3 derived clone containing stably integrated Gli1-Luc reporter is used to detect chemical interference of the Shh pathway, by changes in the expression of the firefly Luc gene under the control of the Gli1 transcriptional response element. This cell line was used to screen Tox21 libraries for identifying and prioritizing the potential developmental toxicants that interfere Shh pathway.
# 3T3 Gli1-Luc cells were dispensed at 2,000 per well in 5uL of culture medium into white solid bottom 1536-well plates (Greiner Bio-One, Monroe, NC) using a Multidrop Combi (Thermo Scientific, Waltham, MA) dispenser. The assay plates were incubated at 37 C and 5% CO2 for 4hr, and then 23nL of compounds dissolved in DMSO and positive control were transferred using a Pintool station (Wako, San Diego, CA). The assay plates were incubated at 37C and 5% CO2 for 24hr. For luciferase read, 4uL of Amplite Luciferase reporter gene assay reagent (AAT Bioquest, Inc. Sunnyvale, CA) was added to each well of the assay plates using Flying Reagent Dispenser (FRD, Aurora Discovery, San Diego, CA) and incubated at room temperature for 30min. The luminescence signal was measured using a ViewLux plate reader (Perkin Elmer, Shelton, CT).
# % is scaled to controls: 0 for no effect and ±100 for the full control effect.
SMILES,activity change,Potency
Nc1ccc2cc(S(=O)(=O)O)cc(O)c2c1N=Nc1ccccc1C(F)(F)F,-1.86%,
CC(C)(C)C(=O)OCOC(=O)[C@@H]1N2C(=O)[C@@H](NC(=O)[C@H](N)c3ccccc3)[C@H]2SC1(C)C,"-1.19% [at 42.5 µM, stronger effect = higher value]",
CCCC/C=C/CCCCO,0.412%,
Nc1c(Cl)cc(Cl)cc1Cl,0.0031%,
Cc1ccc(-n2nc(C(C)(C)C)cc2NC(=O)Nc2ccc(OCCN3CCOCC3)c3ccccc23)cc1,"3.78% [at 42.5 µM, stronger effect = higher value]",
C=CC(=O)OCC(CO)(COC(=O)C=C)COC(=O)C=C,-16.8%,
CN(C/C=C/C#CC(C)(C)C)Cc1cccc2ccccc12,"0.348% [at 42.5 µM, stronger effect = higher value]",
N/C(=N\N=C\c1ccc(Cl)cc1)N/N=C/c1ccc(Cl)cc1,"3.85% [at 42.5 µM, stronger effect = higher value]",
CCc1oc2ccccc2c1C(=O)c1cc(Br)c(O)c(Br)c1,"-0.886% [at 42.5 µM, stronger effect = higher value]",
CN(C)c1ccc(SC#N)cc1,1.43%,
COC(=O)C1=C(C)NC(C)=C(C(=O)OCC(C)C)C1c1ccccc1[N+](=O)[O-] (stereo not given),,inactive
N=C1N=C(N)c2cc3ccccc3cc21,-14.6%,
CCCC1O[C@@H]2C[C@H]3[C@@H]4CCC5=CC(=O)C=C[C@]5(C)[C@H]4[C@@H](O)C[C@]3(C)[C@]2(C(=O)CO)O1 (stereo not given in full),,inactive
C[C@@H](NCCCc1cccc(C(F)(F)F)c1)c1cccc2ccccc12,"-7.15% [at 42.5 µM, stronger effect = higher value]",
N=C1N=C(N)c2ccccc21,-11.3%,
CC(C)(C)c1ccc(C(=O)O)cc1,0.119%,
OCc1c[nH]c2ccccc12,1.49%,
Fc1ccc(C(c2ccc(F)cc2)N2CCN(C/C=C/c3ccccc3)CC2)cc1,"-0.0354% [at 42.5 µM, stronger effect = higher value]",
Cc1onc(-c2c(Cl)cccc2Cl)c1C(=O)N[C@@H]1C(=O)N2[C@@H]1SC(C)(C)[C@@H]2C(=O)O,"-1.54% [at 42.5 µM, stronger effect = higher value]",
Oc1ccc(Cl)cc1Sc1cc(Cl)ccc1O,,inactive

SMILES,activity change,Potency
CCN(CC)CCNC(=O)c1c(C)[nH]c(/C=C2\C(=O)Nc3ccc(F)cc32)c1C,"-5.13% [at 42.5 µM, stronger effect = higher value]",
CC(C)(C)c1ccc(C(=O)CCCN2CCC(OC(c3ccccc3)c3ccccc3)CC2)cc1,"-5.33% [at 42.5 µM, stronger effect = higher value]",
C[C@@H]1C[C@H]2[C@@H]3CCC4=CC(=O)C=C[C@]4(C)[C@@]3(Cl)[C@@H](O)C[C@]2(C)[C@@]1(OC(=O)c1ccco1)C(=O)CCl,"-3.51% [at 42.5 µM, stronger effect = higher value]",
Cc1ccc2oc(CN(Cc3ccccc3)C(=O)Nc3c(F)cc(F)cc3F)c(-c3ccc(Cl)cc3)c2c1,-0.22%,
O=Cc1cc(O)ccc1Br,6.94%,
COc1ccc(-c2ccc3cc(C(=O)O)ccc3c2)cc1C12CC3CC(CC(C3)C1)C2,"-1.91% [at 42.5 µM, stronger effect = higher value]",
O=C(OCC(COC(=O)c1ccccc1)(COC(=O)c1ccccc1)COC(=O)c1ccccc1)c1ccccc1,2.8%,
C/C(=C(/OCCOc1ccc(Cl)cc1)c1ccc(Cl)cc1Cl)n1ccnc1,"0.58% [at 42.5 µM, stronger effect = higher value]",
CNCc1cc(F)ccc1Oc1ccc(Cl)c(Cl)c1,-8.22%,
CC1=C(/C=C/C(C)=C/C=C/C(C)=C/C=O)C(C)(C)CCC1,-20.5%,
CO[Si](CCCNc1ccccc1)(OC)OC,0.317%,
Clc1ccc2nsnc2c1NC1=NCCN1,"0.579% [at 42.5 µM, stronger effect = higher value]",
CC[C@H](c1ccc(O)cc1)[C@@H](CC)c1ccc(O)cc1,,inactive
CCOC(=O)c1nc(C(Cl)(Cl)Cl)n(-c2ccc(Cl)cc2Cl)n1,-2.91%,
N#CC1(c2ccc(F)cc2)CCC(=O)CC1,"0.267% [at 42.5 µM, stronger effect = higher value]",
O=c1[nH]sc2cc(Cl)ccc12,"-5.56% [at 42.5 µM, stronger effect = higher value]",
CN1CCN(CCC(=O)N2c3ccccc3Sc3ccc(C(F)(F)F)cc32)CC1,"-4.52% [at 42.5 µM, stronger effect = higher value]",
CCCCCCCC/C=C/CCCCCCCC1=NCCN1CCO,-15.6%,
CC(C)c1ccc2c(c1)CC[C@H]1[C@](C)(CN)CCC[C@]21C,-13%,
CC(NN)c1ccccc1 (stereo not given),"1.23% [at 18.9 µM, stronger effect = higher value]",
